NS1 inh: qHTS Assay for Inhibitors of Influenza NS1 Protein Function | Potency, µM (highest dose often 46.1 µM), for inactives: at the highest dose activity, positive = more growth | hit rate 0.4% among 270,000 | AID 2326, 2010; calls by dose curve; further: potency means the concentration at half of the fitted maximal effect; actives are rising curves; nearly all actives have a fitted effect of over 50% in size
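OD600 was taken as the measure of yeast growth restored by compound in an NS1-expressing S. cerevisiae strain. Cells had been washed out of glucose medium and diluted 1:100 into galactose -URA medium, pH 6.0.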
Cycloheximide cs: Cycloheximide Counterscreen for Small Molecule Inhibitors of Shiga Toxin; hit rate 12% among 300,000; AID 2314, 2010; max response, %; cell reporter, cycloheximide protein synthesis inhibition counterscreen; in the data active means max response mostly above about 13%, no sharp cut-off; inactive means mostly below about 14%; further: read at 38.3 µM for the half of the compounds with a filed dose; 0% is about no effect
FBPA Giardia inh: qHTS Assay for Inhibitors of Fructose-1,6-bisphosphate Aldolase from Giardia Lamblia; hit rate 0.71% among 290,000; Potency, µM (series often up to 59.6 µM), without a hit: at the top dose activity, negative = inhibition, usual class: inhibitors; AID 2451, 2010; purified Giardia FBPA; further: potency means the concentration at half of the fitted maximal effect; on the % scale 0 is the no-effect control and ±100 the full control effect; nearly all actives have a fitted effect of over 55% in size
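Giardia FBPA (40 nM reagent) was preincubated 10 min at RT with compound (up to 57.5 uM final), then substrate plus GAPDH/TPI/NAD/arsenate coupling system with diaphorase/resazurin was added; resorufin fluorescence (525/598 nm) was read after 20 min.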
Shiga toxin inh: A qHTS for Small Molecule Inhibitors of Shiga Toxin; Vero cells, Shiga toxin protein synthesis inhibition reporter; inhibition, % at 38.7 µM; hit rate 9.2% among 290,000; in the data active means inhibition mostly above about 28%, no sharp cut-off; inactive means mostly below about 43%; further: 0% is about no effect
LmPK inh: qHTS Assay for Inhibitors of Leishmania Mexicana Pyruvate Kinase (LmPK); Potency, µM (titrated, usually from 57.5 µM), for inactives: at the highest dose activity change, negative = inhibition, most hits filed as inhibitors; purified LmPK, Kinase-Glo ATP luminescence, 1 h; hit rate 0.37% among 290,000; AID 1721, 2009; Q27686; further: potency means the concentration at half of the fitted maximal effect; on the % scale 0 is the no-effect control and ±100 the full control effect
Target sequence (Q27686 whole entry, looked up): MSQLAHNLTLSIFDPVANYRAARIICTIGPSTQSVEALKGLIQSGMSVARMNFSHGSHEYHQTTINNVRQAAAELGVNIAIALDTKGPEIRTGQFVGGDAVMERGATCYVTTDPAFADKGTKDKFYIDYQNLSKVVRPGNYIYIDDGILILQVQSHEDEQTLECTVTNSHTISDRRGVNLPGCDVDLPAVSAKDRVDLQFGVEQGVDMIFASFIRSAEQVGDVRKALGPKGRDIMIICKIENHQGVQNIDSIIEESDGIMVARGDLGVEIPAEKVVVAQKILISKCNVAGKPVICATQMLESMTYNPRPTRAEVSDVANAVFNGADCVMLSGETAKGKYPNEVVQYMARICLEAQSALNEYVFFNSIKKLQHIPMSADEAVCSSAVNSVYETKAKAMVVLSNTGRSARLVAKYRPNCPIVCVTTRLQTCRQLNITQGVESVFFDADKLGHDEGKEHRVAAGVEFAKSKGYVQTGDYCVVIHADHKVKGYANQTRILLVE
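Screened at intermediate enzyme activity to detect both inhibitors and activators: LmPK at 0.1 nM, with a 0.5 nM enzyme column as activation reference. PEP 0.5 mM, ADP 0.1 mM; ATP detected by luminescence after 1 h.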
* hit, by the source's call; ? = inconclusive; . = no result given; + = active, no number; [ ] = another dose, or the depositor's remark. Compounds with a hit are over-represented: about 14% of the library has one in this group of screens. Unless noted, the call rests on the fitted dose curve; in most records, active means well fitted curve in the direction sought with a large enough effect; inconclusive means small, poorly fitted or top-dose-only effect, or another doubt; inactive means no such curve, though single readings can be large; an effect the other way counts as inactive or inconclusive.

SMILES	NS1 inh	Cycloheximide cs	FBPA Giardia inh	Shiga toxin inh	LmPK inh
CCc1c2c(nc3cccc(SC)c13)COC2	.	.	-23%	.	.
Cn1cc(/C=C2\SC(=S)N(NC(=O)c3ccccc3)C2=O)c2ccccc21	-2%	-1	-24%	-5	-3%
Clc1ccc2nc(CSc3ncn[nH]3)cn2c1	1%	15*	1%	56	-4%
COc1ccc(/C=C(/C#N)C(=O)Nc2cc(C)ccc2C)cc1C(=O)O	15%	-2	3%	-9	-2%
Cc1ccc(C(=O)N2CCOCC2)cc1Cl	?	-3	7%	16	-8%
O=C(O)CCCSc1nccn1-c1ccccc1	1%	13	11%	-11	2%
COc1ccc(C(=O)Nc2nnc(-c3ccc(F)cc3)s2)c(OC)c1	0%	-4	12%	3	-2%
Cc1cc(NC(=O)c2sc3ccccc3c2O)no1	-102%	62*	-10%	82*	1%
CC1(CCc2ccccc2)NC(=O)N(CC(=O)O)C1=O (stereo not given)	-2%	-4	2%	-7	-5%
O=C(N/N=C\c1coc2ccccc2c1=O)c1ccco1	1%	14	-4%	16	-11%
CC(C)NS(=O)(=O)c1ccc(NC(=O)NC2CCCCC2)cc1	6%	14*	6%	20	-5%
CC[C@H](C)[C@H](NC(=O)[C@H](CCC(=O)O)NC(=O)CNC(=O)[C@@H](NC(=O)[C@H](CCC(=O)O)NC(=O)[C@H](CCC(=O)O)NC(=O)[C@H](CC(C)C)NC(=O)CNC(=O)[C@@H]1CCCN1C(=O)[C@H](CCC(=O)O)NC(=O)[C@@H](N)[C@@H](C)O)C(C)C)C(=O)N[C@@H](CCC(=O)O)C(=O)N[C@@H](CCC(N)=O)C(=O)N[C@@H](CCCCN)C(=O)N[C@@H](CCC(N)=O)C(=O)N[C@@H](CC(C)C)C(=O)N[C@@H](CCC(N)=O)C(=O)O	.	-4	10%	19	.
O=C(O)Cc1csc(-c2ccccc2)n1	2%	16	0%	21	-3%
Cc1ccc(NC(=O)c2ccc(F)cc2)nc1	1%	2	-16%	-2	1%
CCCCn1c(SCC(=O)NCCCOC)nc2c(sc3ccccc32)c1=O	.	-13	.	-8	.
CC(=O)c1sc(N/N=C\c2ccc(Br)cc2)nc1C	15%	72*	-4%	+	4%
Cc1ccc(S(=O)(=O)CCC(=O)NCCN2C(=O)S/C(=C\c3ccccc3)C2=O)cc1	7%	16*	8%	36	0%
COc1ccc(-c2nnc(OC)c3ccccc23)cc1	-47%	-3	-4%	-6	-3%
Fc1ccc(CSc2nnc(-c3cccnc3)o2)cc1	-31%	17*	0%	31	5%
CC(/C=C(\C)Nc1ccccc1)=Nc1ccccc1	1%	26*	-5%	23	7%
CC(C)C(=O)N1CCN(c2nc3ccc(Cl)cc3s2)CC1	-16%	36*	.	62*	-9%
COc1ccnc(Oc2ccc(Cl)cc2)c1C#N	.	16	1%	51	10%
CCc1nnc(NS(=O)(=O)c2ccc(N=Cc3c(C)[nH]n(-c4ccc(C)c(C)c4)c3=O)cc2)s1	-2%	12*	-1%	10	?
CCC(=O)Nc1nc(-c2ccccc2)nc(SC)c1C(C)=O	.	-6	3%	4	-9%
Fc1ccc(-c2csc(Nc3ccccn3)n2)c(F)c1	-1%	46*	-25%	40*	2%
SMILES	NS1 inh	Cycloheximide cs	FBPA Giardia inh	Shiga toxin inh	LmPK inh
Cc1cc(C(=O)OCc2nnc(-c3ccccc3)o2)c(C)n1-c1ccccc1	5%	2	-9%	154	4%
CCC(=O)NCCc1nc2cc(NC(=O)COc3ccccc3)ccc2n1C	7%	29*	-9%	78*	1%
CCOc1ccc(N2C(=O)CC(Sc3nnnn3-c3ccccc3)C2=O)cc1 (stereo not given)	.	18*	6%	21	8%
COc1ccc(/C=C2\SC(=O)N(CCc3nnc(N)s3)C2=O)cc1	6%	53*	2%	104*	3%
CCOC(=O)c1ccccc1NC(=O)c1cn(-c2ccc(OC)cc2)c(=O)c2ccccc12	-4%	-2	-5%	19	3%
O=C(CCN1C(=O)c2ccccc2C1=O)N1CCN(c2ccccc2)CC1	-2%	-5	0%	-6	1%
Nc1ccc(C(=O)OCC(=O)Nc2ccc3c(c2)OCO3)cc1[N+](=O)[O-]	?	20*	-18%	17	1%
CCOC(=O)c1c(C)[nH]c(C(=O)Cn2nnc(-c3ccccc3)n2)c1C	-6%	-1	0%	19	0%
Cc1cccc(OCCCn2c(CCNC(=O)C3CCCCC3)nc3ccccc32)c1	.	10	.	48	.
CC(C)C1N=C(c2ccc3c(c2)OCO3)CC(c2ccccc2O)N1 (stereo not given)	-125%	39*	-10%	79*	?
CCn1nc(-c2cccs2)nc2c(=O)n(C)c(=O)nc1-2	-204%	26*	?	26*	-13%
CCN1CCN(CCCN(Cc2ccco2)C(=S)Nc2ccc(C)c(Cl)c2)CC1	0%	-3	0%	-6	4%
COc1cc(-c2ncc3ccccn23)cc(OC)c1OC	-2%	-1	?	-10	-11%
CCCc1cc(COC)c(C#N)c(=O)[nH]1	0%	.	.	.	.
CCCNC(=O)C(NS(=O)(=O)c1ccc2c(c1)c(=O)n(C)c(=O)n2C)c1ccccc1 (stereo not given)	3%	15*	0%	0	3%
Cc1ccc(/C=N/N2C(=O)c3ccccc3NC2c2ccc(C)cc2)cc1 (stereo not given)	4%	82*	-13%	96*	2%
O=C(CNC1CCCCC1)Nc1ccc(Cl)cc1	18%	2	-2%	.	7%
Cn1ncc(Br)c1C(=O)N/N=C/c1ccc(OS(=O)(=O)c2ccccc2)cc1	3%	6	-11%	8	1%
CCOC(=O)CCCNC(=O)CCNC(=O)c1ccc(OC(C)C)cc1	13%	17*	4%	54*	-7%
O=[N+]([O-])c1cc(Cl)ccc1NCCc1ccccn1	-42%	18*	5%	57*	3%
CS(=O)(=O)Nc1ccc(C2=NN(S(C)(=O)=O)C(c3ccccc3)C2)cc1 (stereo not given)	-4%	20	0%	42*	7%
Cc1cc(N)n(-c2nc3ccccc3s2)n1	2%	-4	1%	9	-8%
Cc1ccc(C(=O)Nc2ccc(N3CCN(C)CC3)cc2)cc1C	5%	32*	?	80*	-7%
CSCCNC(=O)c1ccc2nc(C3CCCCC3)oc2c1	-63%	20*	6%	86*	3%
O=C(Nc1ccc(NC(=O)C2CC2)nc1)c1cccs1	-49%	30*	-2%	60*	-6%
CCCCOc1ccc(C(=O)O)cc1	-135%	-4	6%	-17	2%
COc1c(C(=O)NNC(=O)c2ccccc2)csc1Br	-4%	35*	4%	48*	-14%
Cc1ccsc1CN(C)C(=O)C1CCC(=O)N(CCc2cccc(F)c2)C1 (stereo not given)	-5%	36*	5%	53*	0%

Screens as filed in PubChem.
